This is an account of results in PubChem BioAssay.

SMILES strings stand for the structures. Calls of active or inactive are those of the source. Unless noted, the rule behind the calls is not given here.

The nature of experiment [1]: liver-stage malaria parasite load reduction – cell-based, known kinase inhibitor set, luminescence, hepatoma host viability (AID 624392).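 Note: infected cells incubated roughly two days before readout.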 As to conditions: Plasmodium liver stage in hepatoma cells, luciferase luminescence, concentration not given here; liver cell % of control: measured here: host liver cell viability; parasite % of control: stronger effect = lower value.
Experiment [2] can be described thus: altered dexamethasone sensitivity, NF-kB reporter, cell-based, luciferase, IL-1B stimulus (AID 624486).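 For percent of negative control (+Dex): 100% = mean signal of vehicle control wells on the plate.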 As to conditions: IL-1B + dexamethasone, luminescence; percent of negative control (+Dex): actives lie on both sides, concentration not given here; z-score: measured here: IL-1B alone, no Dex.
Experiment [3] can be described thus: C. elegans survival during P. aeruginosa infection – whole organism (AID 651566).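 Note: tested at 14 µM; sign flipped so higher z means a lower ratio.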 As to conditions: C. elegans killed by P. aeruginosa, survival ratio.
A short description of experiment [4]: pro-inflammatory signaling induction in mouse macrophages – cell-based, murine, luminescence (AID 652131). The settings on record: murine macrophage pro-inflammatory reporter, stronger effect = higher value.
The target of experiment [5] is Cellular tumor antigen p53 (Homo sapiens) (UniProt P04637). Briefly: GFP-p53 level modulators in HPV16+ cells – imaging, known kinase inhibitor set, EGFP/DsRed ratio (AID 1053116).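 Note: cells exposed to compounds for 24 h at 37 °C before reading.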 The settings on record: GFP-p53 stability, stronger effect = higher value; EGFP object count: measured here: GFP-p53 positive objects count.
Sequence of Cellular tumor antigen p53 (Homo sapiens) (P04637 whole entry, looked up): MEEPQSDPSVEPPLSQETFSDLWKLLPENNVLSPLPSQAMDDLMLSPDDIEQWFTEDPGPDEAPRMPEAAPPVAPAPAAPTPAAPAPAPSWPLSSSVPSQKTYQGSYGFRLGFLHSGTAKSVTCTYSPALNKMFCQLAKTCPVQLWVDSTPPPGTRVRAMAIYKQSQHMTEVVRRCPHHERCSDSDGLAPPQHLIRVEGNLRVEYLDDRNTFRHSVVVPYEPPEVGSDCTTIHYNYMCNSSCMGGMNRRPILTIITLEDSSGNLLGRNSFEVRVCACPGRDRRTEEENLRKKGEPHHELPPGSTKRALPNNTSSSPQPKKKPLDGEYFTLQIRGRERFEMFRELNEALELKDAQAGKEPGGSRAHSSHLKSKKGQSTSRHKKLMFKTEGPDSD
The nature of experiment [6]: inducers of IRF3 signaling, differentiated THP-1 – cell-based, PMA-stimulated THP-1, luminescence (AID 1053176). As to conditions: PMA-differentiated THP-1, IRF3 reporter luminescence; stronger effect = higher value.
Experiment [7] in a line: MELAS cybrid and Rieske KO viability enhancers – cell-based, MELAS cybrids, Rieske KO mouse fibroblasts, CellTiter-Glo, primary screen (AID 1508586;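 active = mean z-score across replicates of 1.96 or higher in either the MELAS or the Rieske mutant cell line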;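 note: z relative to plate mean and SD of compound and empty wells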). As to conditions: low glucose. Background: ATP-based viability assays read luminescence as a measure of living cells.
Where [8] appears, read: MELAS cybrid survival, CellTiter-Glo 48 h, stronger effect = higher value.
Setting [9] is: Rieske KO mouse fibroblast survival, CellTiter-Glo 72 h.

For the compound `OCCCNc1nccc(-c2c(-c3ccc(F)cc3)nn3cc(C(F)(F)F)ccc23)n1`, in experiment [1], the liver cell % of control turned out to be 124%. The parasite % of control in experiment [1] was 77.5% (inactive). Also, the percent of negative control (+Dex) in experiment [2] is 106% (inactive). The z-score is 1.02 in experiment [2]; 0.765 (inactive) in experiment [3]; 0.66 (inactive) in experiment [4]; -0.607 (inactive) in experiment [7] (setting [8]); 0.0984 in experiment [7] (setting [9]). Also, the EGFP object count in experiment [5] came out at 2. The EGFP/DsRed ratio in experiment [5] is 0.0239 (inactive). For the same compound, the fraction signal in experiment [6] was -0.0065 (inactive).

The compound `O=C1NC(=O)C(c2cccc(Cl)c2)=C1Nc1ccc(Cl)c(C(=O)O)c1` came in with a liver cell % of control in experiment [1] of 102%. The parasite % of control in experiment [1] is 122% (inactive). The percent of negative control (+Dex) in experiment [2] was 96.5% (inactive). In addition, the z-score in experiment [2] is 0.205; in experiment [3] it was -0.33 (inactive); in experiment [4], -0.043 (inactive); in experiment [7] (setting [8]), -0.755 (inactive); in experiment [7] (setting [9]), -0.327. Moreover, the EGFP object count in experiment [5] is 2.5. The EGFP/DsRed ratio in experiment [5] was 0.103 (inactive). The fraction signal in experiment [6] was 0 (inactive).

Turning to `Nc1nccc(-c2c(-c3ccc(F)cc3)ncn2C2CCC(O)CC2)n1` (stereo unspecified), in experiment [1], the liver cell % of control came out at 93%. For the same compound, the parasite % of control in experiment [1] was 24.7% (inactive). The percent of negative control (+Dex) in experiment [2] is 110% (inactive). The z-score is 1.26 in experiment [2]; 0.765 (inactive) in experiment [3]; 2.25 (inactive) in experiment [4]; -1.17 (inactive) in experiment [7] (setting [8]); -0.368 in experiment [7] (setting [9]). For the same compound, the EGFP object count in experiment [5] is 2. The EGFP/DsRed ratio in experiment [5] was 0.124 (inactive). The fraction signal in experiment [6] is -0.0025 (inactive).

For the compound `CC1=C(C(=O)Nc2ccc3[nH]ncc3c2)C(c2ccc(F)cc2)NC(=O)N1` (stereo unspecified), the liver cell % of control in experiment [1] came out at 105%. In addition, the parasite % of control in experiment [1] was 158% (inactive). Further, the percent of negative control (+Dex) in experiment [2] is 100% (inactive). Also, the z-score in experiment [2] was 0.22; in experiment [3], 0.64 (inactive); in experiment [4], -0.296 (inactive); in experiment [7] (setting [8]), 0.62 (inactive); in experiment [7] (setting [9]) it was -0.219. The EGFP object count in experiment [5] stood at 3.5. For the same compound, the EGFP/DsRed ratio in experiment [5] is 0.352 (inactive). Besides, the fraction signal in experiment [6] is 0.0035 (inactive).

Regarding `CCc1nccc2c1nc(-c1nonc1N)n2CC`, the liver cell % of control in experiment [1] was 89.7%. The parasite % of control in experiment [1] is 130% (inactive). Also, in experiment [2], the percent of negative control (+Dex) is 67% (inactive). The z-score in experiment [2] was -2.37; in experiment [3] it was -0.475 (inactive); in experiment [4], -0.569 (inactive); in experiment [7] (setting [8]), 0.0182 (inactive); in experiment [7] (setting [9]), -0.326. The EGFP object count in experiment [5] is 2.5. For the same compound, the EGFP/DsRed ratio in experiment [5] is 0.0232 (inactive). In experiment [6], the fraction signal was 0.005 (inactive).

The compound `CS(=O)(=O)CCNCc1ccc(-c2ccc3ncnc(Nc4ccc(OCc5ccccc5)cc4)c3c2)o1` yielded a liver cell % of control in experiment [1] of 63.9%. Also, in experiment [1], the parasite % of control was 59.1% (inactive). Besides, the percent of negative control (+Dex) in experiment [2] is 74.5% (inactive). Further, the z-score was -1.54 in experiment [2]; 0.41 (inactive) in experiment [3]; -0.003 (inactive) in experiment [4]; 0.5 (inactive) in experiment [7] (setting [8]); -0.312 in experiment [7] (setting [9]). Moreover, the EGFP object count in experiment [5] was found to be 6.5. For the same compound, in experiment [5], the EGFP/DsRed ratio was 0.116 (inactive). For the same compound, the fraction signal in experiment [6] is 0.006 (inactive).

`CC(=O)NCc1cccc(C#Cc2cncnc2Nc2ccc(OCc3cccc(F)c3)c(Cl)c2)c1` had a liver cell % of control in experiment [1] of 86.2%. For the same compound, the parasite % of control in experiment [1] is 90.8% (inactive). In experiment [2], the percent of negative control (+Dex) was 77% (inactive). In addition, the z-score in experiment [2] was -1.32; in experiment [3] it was 0.19 (inactive); in experiment [4] it was -0.99 (inactive); in experiment [7] (setting [8]), 0.0992 (inactive); in experiment [7] (setting [9]), -0.0459. In addition, the EGFP object count in experiment [5] turned out to be 5.5. Besides, in experiment [5], the EGFP/DsRed ratio is 0.157 (inactive). The fraction signal in experiment [6] was 0.004 (inactive).

In experiment [1], `N#Cc1ccc(Oc2nccc(-c3c(-c4ccc(F)cc4)ncn3C3CCNCC3)n2)cc1` yielded a liver cell % of control of 76.8%. Moreover, in experiment [1], the parasite % of control was 142% (inactive). Besides, the percent of negative control (+Dex) in experiment [2] was 90.5% (inactive). In addition, the z-score in experiment [2] was 0.29; in experiment [3] it was 0.255 (inactive); in experiment [4], -0.275 (inactive); in experiment [7] (setting [8]), -0.193 (inactive); in experiment [7] (setting [9]) it was -0.456. Further, in experiment [5], the EGFP object count amounted to 1. Further, the EGFP/DsRed ratio in experiment [5] was 0.00276 (inactive). Further, the fraction signal in experiment [6] is -0.0025 (inactive).

`NC(=O)c1sc(-n2cnc3cc(C(F)(F)F)ccc32)cc1OCc1ccccc1Br` yielded a liver cell % of control in experiment [1] of 109%. In addition, in experiment [1], the parasite % of control was 113% (inactive). Besides, the percent of negative control (+Dex) in experiment [2] was 94.5% (inactive). The z-score was 0.595 in experiment [2]; 0.64 (inactive) in experiment [3]; -0.704 (inactive) in experiment [4]; 0.066 (inactive) in experiment [7] (setting [8]); -0.5 in experiment [7] (setting [9]). Also, in experiment [5], the EGFP object count was found to be 10.5. The EGFP/DsRed ratio in experiment [5] was 0.407 (inactive). Also, the fraction signal in experiment [6] was -0.0005 (inactive).

Turning to `Nc1nccc(C#Cc2cncnc2Nc2ccc(OCc3cccc(F)c3)c(Cl)c2)n1`, in experiment [1], the liver cell % of control worked out at 107%. The parasite % of control in experiment [1] was 81.2% (inactive). In addition, the percent of negative control (+Dex) in experiment [2] was 83.5% (inactive). Besides, the z-score in experiment [2] was -0.655; in experiment [3], 0.82 (inactive); in experiment [4] it was -1.19 (inactive); in experiment [7] (setting [8]), -0.936 (inactive); in experiment [7] (setting [9]), 0.011. Besides, in experiment [5], the EGFP object count was 313. The EGFP/DsRed ratio in experiment [5] is 1.99 (active). Besides, in experiment [6], the fraction signal was -0.0105 (inactive).

`Nc1ncnc2occ(-c3ccc(NC(=O)Nc4cccc(C(F)(F)F)c4)cc3)c12` yielded a liver cell % of control in experiment [1] of 49.9%. Besides, the parasite % of control in experiment [1] is 10.9% (inactive). For the same compound, in experiment [2], the percent of negative control (+Dex) is 66.5% (active). In addition, the z-score was -3 in experiment [2]; -0.335 (inactive) in experiment [3]; -1.22 (inactive) in experiment [4]; -0.197 (inactive) in experiment [7] (setting [8]); -0.452 in experiment [7] (setting [9]). The EGFP object count in experiment [5] worked out at 3.5. In addition, the EGFP/DsRed ratio in experiment [5] was 0.146 (inactive). Besides, the fraction signal in experiment [6] is -0.016 (inactive).
